Compound activity from PubChem.
LASV entry inh: Lassa virus entry inhibition; Lassa virus pseudotype entry inhibition, cell reporter; Potency, µM (series often up to 37.9 µM), inactives show top-dose activity change, negative = inhibition, usual class: inhibitors; hit rate 1.2% among 300,000; calls by dose curve; tested in HEK293 cells; also: potency is read from the fitted curve at half-maximal effect; nearly all actives have a fitted effect of over 50% in size
MARV entry inh: blocks Marburg virus binding to or entry into cells; Marburg virus pseudotyped entry inhibition, cell reporter; Potency, µM (doses to about 37.8 µM), for the others: at the highest dose activity change, negative = inhibition, usual class: inhibitors; hit rate 1.8% among 300,000; AID 540276; calls by dose curve; tested in HEK293 cells; also: potency is read from the fitted curve at half-maximal effect
VACV mCherry inh: vaccinia inhibition (mCherry reporter) | hit rate 0.63% among 310,000 | Potency, µM (top dose mostly 36.5 µM), inactives show at the top dose activity change, negative = inhibition, actives largely listed as inhibitors | Vaccinia virus mCherry reporter infection, fluorescence; calls by dose curve; tested in A549 cells; also: potency is read from the fitted curve at half-maximal effect; nearly all actives have a fitted effect of over 35% in size
FMDV antiviral: blocks foot and mouth disease virus; FMDV antiviral cell-based qHTS; hit rate 1.2% among 410,000; Potency, µM (top dose mostly 57.9 µM), for the others: at the highest dose activity change, negative = inhibition, hits mostly inhibitors; AID 1159524; calls by dose curve; tested in HEK293T cells; also: read-out not given here; potency is read from the fitted curve at half-maximal effect; nearly all actives have a fitted effect of over 45% in size
HCMV inh: blocks human cytomegalovirus replication; activity change, negative = inhibition, % at 57.5 µM; hit rate 4.5% among 410,000; HFF cells, HCMV-luciferase reporter, 72 h; stronger effect = lower value; in the data active = activity change below about -60%; inconclusive = no clear call, values can overlap the other calls; inactive = above about -39%
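Steps: HFFs plated, 16 h 37C; compounds added; HCMV-luciferase added to MOI 1 PFU/cell; 72 h 37C; OneGlo reagent, 5 min room temperature; luminescence read, normalized to controls.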
VACV Venus inh: inhibitors of vaccinia virus (Venus reporter) | Vaccinia virus Venus reporter expression, fluorescence | hit rate 0.46% among 330,000 | AID 720580 | Potency, µM (series often up to 36.5 µM), without a hit: top-dose activity change, negative = inhibition, usual class: inhibitors; calls by dose curve; tested in A549 cells; also: potency is read from the fitted curve at half-maximal effect; nearly all actives have a fitted effect of over 30% in size
An asterisk follows results filed as active; i = inactive; ? = inconclusive; · = no result given; [ ] = remark or other dose. Shown are actives, neighbours in structure and some others; about 6.5% of the full set was active somewhere. % is scaled to controls: 0 for no effect and ±100 for the full control effect.

SMILES | LASV entry inh | MARV entry inh | VACV mCherry inh | FMDV antiviral | HCMV inh | VACV Venus inh
COc1cc(C(=O)Oc2ccccc2/C=N/NC(=O)c2ccc(Cl)cc2Cl)cc(OC)c1OC | ? | ? | · | 15% | -100* | ?
Cc1nc2ccccn2c1C(=O)CSc1ccc(Cl)cc1Cl | 0% | 3% | · | -13% | -35 | ·
Cc1cnccn1 | · | · | -13% | · | · | -7%
Cc1ccc(F)cc1NC(=O)CSc1nc(-c2cccs2)cc(C(F)(F)F)n1 | 4%[46.1 µM] | 4%[46.1 µM] | -18% | -22% | -76* | -21%
COc1cc(CNCc2cccs2)ccc1OCC(=O)NC(C)(C)C | -3% | 9.2µM* | -24% | -15% | -25 | -12%
CC(=O)NC1CC2CCCC(C1)N2Cc1ccc(C)cc1 (stereo unspecified) | · | · | · | -10% | -11 | ·
CC(C)CN1CCC2(CC1)CCN(C(=O)c1cccc(F)c1)CC2 | · | · | · | -8% | · | ·
CSc1ccc(C(=O)C2CCCN(Cc3cc4ccccc4[nH]3)C2)cc1 (stereo unspecified) | ? | 3.5µM* | ? | ? | -9 | -22%
Cc1ccc(S(=O)(=O)N2CCCCC2)cc1NC(=S)NC(=O)c1ccco1 | · | · | · | -19% | -22 | ·
COc1ccc2c(C(=O)c3ccc(Cl)cc3)n(CCCC(N)=O)[n+]([O-])c2c1 | · | · | ? | 14% | 0 | -17%
CCOC(=O)NN=C1C[C@@H](O)[C@@H](O)[C@@H]2[C@H]3C(=O)N(C[C@@H]4CCCO4)C(=O)[C@@H]3CC[C@H]12 | · | 6%[14.2 µM] | · | · | · | ·
CN(C)c1ccc(N/C(=N\S(=O)(=O)c2cccs2)c2ccccc2)cc1 | · | 1% | · | 42% | -68* | ·
COc1cc([C@H]2C[C@H](C(F)(F)F)n3ncc(C(=O)O)c3N2)cc(OC)c1OC | · | -7% | · | · | · | ·
O=C(CN1C(=O)NC2(CCCC2)C1=O)Nc1ccc(Cl)cc1C(F)(F)F | -9%[46.1 µM] | 1%[46.1 µM] | -24% | 0% | 106 | -16%
CCCCNC(=O)c1ccc2c(c1)N=C(CC)c1ccccc1S2 | ? | ? | -3% | -9% | -35 | -28%
NC(=NCc1ccc(Cl)c(Cl)c1)NC(=O)c1nc(Cl)c(N)nc1N | · | 2.5µM* | · | · | · | ·
CC1COC(Cn2c3ccccc3c3ccccc32)O1 (stereo unspecified) | ? | ? | -12%[7.34 µM] | 0% | -23 | -12%[7.34 µM]
CC(OC(=O)C1CCN(S(=O)(=O)c2ccc(C(C)(C)C)cc2)CC1)C(=O)N(C)C1CCCCC1 (stereo unspecified) | · | · | · | 40µM* | ? | ·
CNC1(c2nnnn2-c2ccccc2C)CCOC(C)(C)C1 (stereo unspecified) | · | · | -13% | -16% | -29 | -1%
CCc1ccc(-c2cc(C(=O)Nn3cnnc3)c3ccccc3n2)cc1 | 1.3µM* | 1µM* | -14% | 11µM* | 20 | -5%
Cc1ccc(C)n1-c1ccc(N2CCOCC2)c([N+](=O)[O-])c1 | · | · | · | -10% | -31 | ·
CN1/C(=C\C(=O)c2cccnc2)C(C)(C)c2ccccc21 | 0% | 7% | -4% | 18% | -2 | -17%
COC(=O)c1ccc(CC2(C)C(=O)Nc3ccc(OC(F)(F)F)cc32)o1 (stereo unspecified) | · | · | -7% | -22% | -9 | -17%
CCCCCCC[C@@H](C/C=C/CCC(=O)N(C)C/C(=C/Cl)C/C(=C\C(=O)N1C[C@H](O)CC1=O)OC)OC | · | · | -15% | 32µM* | -15 | ?
CCN(C(=O)c1cc2c(C)nc3ccccc3c2o1)c1cc(Cl)ccc1OC | ? | 13µM* | 14% | ? | ? | -17%
SMILES | LASV entry inh | MARV entry inh | VACV mCherry inh | FMDV antiviral | HCMV inh | VACV Venus inh
Cc1ccnc(NC(=O)C(Cc2ccccc2)NC(=O)c2ccccc2)c1 (stereo unspecified) | · | · | · | 15% | -11 | ·
CCOc1cccc(/C=C(/C#N)c2nc3ccccc3[nH]2)c1OCC(=O)O | · | · | · | -12% | -101* | ·
COCc1cc(=O)n2[nH]c(C)c(-c3ccc(Cl)cc3)c2n1 | · | · | 10µM* | ? | -14 | ?
CCc1c(-c2ccccc2)ncn1Cc1cccc(-c2ccccc2)c1 | · | · | ? | ? | -68* | -23%
CN(C)CCCN1c2ccccc2Sc2ccc3ccccc3c21 | ? | ? | 10µM* | ? | 17 | ?
O=C(Nc1nnc([C@@H]2C[C@H](O)[C@@H](CO)O2)s1)c1cccc(OC(F)(F)F)c1 | · | · | 34% | 9% | -84* | -12%
C=Cc1ccc(Cn2c(C(=O)O)c(CNCCc3ccccc3)c3ccc(C)cc32)cc1 | 4%[46.1 µM] | · | -19% | -18% | -90* | ?
COc1cccc(/C=N/NC(=O)C(=O)N2CCCCCC2)c1O | ? | ? | 13µM* | 38% | 14 | -27%
CC(OC(=O)CCNS(=O)(=O)c1ccc(Cl)cc1)C(=O)N(C)Cc1ccccc1 (stereo unspecified) | · | · | i | ? | 20 | -16%
Cc1ccc(S(=O)(=O)c2[nH]c(-c3ccccc3)nc2SC(C)C(=O)O)cc1 (stereo unspecified) | 11%[46.1 µM] | -2%[46.1 µM] | -8% | 1% | -7 | -7%
COc1cc2[nH]c(C(=O)Nc3ccc4c(c3)OCCO4)cc2c(OC)c1OC | 8%[46.1 µM] | ? | -9% | ? | -36 | -11%
COC(=O)c1sc(N)c(C(=O)OC)c1COC(=O)C12CC3CC(CC(O)(C3)C1)C2 | -2%[46.1 µM] | 4%[46.1 µM] | -19% | 21% | 69 | -5%
Cc1ccc(C(=O)N2CCN3C(=O)c4ccccc4C23c2ccc(Cl)cc2)cc1 (stereo unspecified) | ? | ? | · | -12% | -71* | ?
Cc1ccc(Cn2nnc3c(=O)[nH]c(C4CCN(S(=O)(=O)c5cc(C)ccc5C)CC4)nc32)cc1 | 14µM* | ? | -13%[1.46 µM] | ? | 37 | ?
O=c1c2sccc2n(Cc2cc(=O)n3ccccc3n2)c(=O)n1-c1cccc(C(F)(F)F)c1 | -13%[46.1 µM] | 8%[46.1 µM] | -13% | -14% | ? | -11%
Cc1cccc(C)c1NC(=O)c1ccc2sc([C@@H]3O[C@H](CO)[C@H](O)[C@H](O)[C@H]3O)nc2c1 | · | · | i | -14% | 67 | 4%
CCN(CC)CCOC(=O)c1c(C)oc2ccc(OC)cc12 | 5% | ? | 5% | · | -66* | 9%
Cc1cccc(NCC(=O)N/N=C/c2cccc(Br)c2)c1 | · | · | · | -3% | ? | ·
COc1ccc(C)cc1NS(=O)(=O)c1ccc2c(c1)NC(=O)C(C)S2 (stereo unspecified) | · | · | · | 27% | -77* | ·
COc1cc(OC)c(OC)cc1/C=C/c1ccc2ccccc2n1 | · | · | ? | · | · | -21%
FC(F)(F)c1ccccc1NC1=NCCCS1 | 23% | -22%[46.1 µM] | 13% | -11% | -63* | 1%
Cc1ccc(N2CN=c3s/c(=C/c4cccnc4)c(=O)n3C2)cc1 | · | -20%[46.1 µM] | · | · | · | ·
CC1NC2(C(=O)N(Cc3ccccc3)c3ccccc32)C2C(=O)N(c3ccccc3)C(=O)C12 (stereo unspecified) | · | -2% | i | -7% | -98* | -8%
O=C1Nc2cc(C(=O)NCCCN3CCCC3)ccc2S/C1=C/c1ccccc1F | · | · | · | -18% | -37 | ·
COc1ccc(CN2CCN(Cc3cc(=O)oc4cc(C)ccc34)CC2)c(OC)c1OC | -22%[46.1 µM] | 14µM* | -13% | -2% | -5 | -7%
